Experimental findings from PubChem BioAssay are described below.

Test [1] has as its target Cell division control protein 42 homolog (Homo sapiens) (UniProt P60953). The experiment in a line: activated mutant Cdc42 GTP-binding inhibitors, dose response, biochemical, multiplex bead flow cytometry, Bodipy-FL-GTP (AID 1333;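 active means fitted half-maximal concentration within the tested dose range, moderate curve steepness, a statistically real signal drop, and little compound fluorescence or tag-binding interference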).
For test [2] the target is unchanged. The experiment in a line: wildtype Cdc42 GTP-binding inhibitors, dose response, biochemical, multiplex bead flow cytometry, Bodipy-FL-GTP (AID 1334;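 active means fitted half-maximal concentration within the tested range, moderate curve steepness, significant signal drop, and little compound fluorescence or bead-linkage interference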). Particulars: bead-based flow cytometry, Bodipy-FL-GTP binding to GST-Cdc42; at 100 µM (top of the series) unless noted. Background: In flow cytometry, cells or beads pass a laser one at a time.
In test [3] the target is GTPase HRas (Homo sapiens) (UniProt P01112). The test is described as follows: inhibitors of GTP binding to wildtype Ras, dose response, biochemical, multiplex bead flow cytometry (AID 1335;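 active means fitted half-maximal concentration within 10 nM to 100 µM, steepness 0.5 to 2, significant signal drop, low assay interference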). Particulars: bead-based flow cytometry, Bodipy-GTP binding to GST-Ras; at 100 µM (top of the series) unless noted.
GTPase HRas (Homo sapiens), sequence (P01112 whole entry, looked up): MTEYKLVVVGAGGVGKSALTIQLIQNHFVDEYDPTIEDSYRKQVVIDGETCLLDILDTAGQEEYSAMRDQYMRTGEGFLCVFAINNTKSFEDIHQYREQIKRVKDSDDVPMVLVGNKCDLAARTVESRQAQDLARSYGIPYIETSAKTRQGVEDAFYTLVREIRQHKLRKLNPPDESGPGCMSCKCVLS
Test [4] concerns Ras-related protein Rab-7a (dog), GTP binding. The test is described as follows: Rab7 GTP binding inhibitors, potency, dose response, biochemical, wildtype, multiplex bead flow cytometry (AID 1336; call rule not given here).
Test [5] addresses Ras-related C3 botulinum toxin substrate 1 (Homo sapiens) (UniProt P63000). The test is described as follows: wildtype Rac1 GTP binding inhibitors, dose response, biochemical, multiplex bead flow cytometry (AID 1340). Particulars: GST-Rac1 beads, Bodipy-FL-GTP binding; at 100 µM (top of the series) unless noted.
The target in test [6] is GTPase HRas (Homo sapiens) (UniProt P01112). The test is described as follows: activated Ras mutant GTP binding inhibitors, dose response, biochemical, multiplex bead flow cytometry (AID 1341;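 active means dose-response curve with midpoint inside the tested range, moderate steepness, significant amplitude and little compound fluorescence or bead-attachment interference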;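 further: GST-tagged constitutively activated Ras mutant immobilized on beads and multiplexed with other GTPases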).
Test [7] in a line: yeast TOR pathway RPL19A-GFP modulators, primary screen, cell-based, S. cerevisiae, multiplex flow cytometry (AID 1862; in the data active means percent of DMSO control GFP below about 86%;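 further: lower values mimic rapamycin by blocking the RPL19A rise seen in DMSO cells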). The following applies: S. cerevisiae RPL19A-GFP strain, flow cytometry fluorescence, 3 h; at 10 µM; stronger effect = lower value.
Test [8] is described as follows: modulators of MEP2-GFP levels in yeast, primary screen, S. cerevisiae, multiplex flow cytometry (AID 1867;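 active means GFP response, as percent of the DMSO control, above the screen-wide mean plus 3 SD, about 139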;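 further: median GFP channel fluorescence of barcode-gated MEP2-GFP cells measured by flow cytometry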). The following applies: S. cerevisiae MEP2-GFP strain, 3 h, at 10 µM, stronger effect = higher value, 100% means same as DMSO wells.
Test [9] in a line: modulators of CIT2-GFP expression in yeast, primary screen, S. cerevisiae, GFP fusion, multiplex flow cytometry (AID 1870;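 active means percent response above a set limit, the screen-wide mean plus 3 SD, cut at about 130% in these data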;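 further: barcoded CIT2-GFP strain pooled with four other GFP strains with rapamycin as positive control; median GFP fluorescence per well over plate mean of DMSO wells so 100% = DMSO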). Particulars: 3 h, at 10 µM, stronger effect = higher value.
A short description of test [10]: modulators of LAP4-GFP expression in yeast, primary screen, S. cerevisiae, multiplex flow cytometry (AID 1873;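 active means GFP signal, as percent of the solvent control, above the screen mean plus 3 SD, about 149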). The following applies: 3 h, at 10 µM, stronger effect = higher value.
The nature of test [11]: modulators of AGP1-GFP expression in yeast TOR pathway, primary screen, cell-based, multiplex flow cytometry, S. cerevisiae (AID 1887;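 active means GFP signal above the screen-wide mean plus 3 SD, that is over about 124.5% of the solvent control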;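 further: AGP1-GFP fusion strain of S. cerevisiae within a five-strain barcoded multiplex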). The following applies: 3 h, at 10 µM, stronger effect = higher value.
Test [12] can be described thus: inhibitors of CD8+ T cell-vesicle binding, pilot screen, LFA-1/ICAM-1 modulator project, MLPCN validation set, flow cytometry (AID 2523;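 active means response below a set limit, under 55% cells CD8-positive and vesicle-bound, and CD8 cells' 90th-percentile brightness under 279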;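 on vesicle binding response: mean PE anti-B7-1 fluorescence of CD8+ cells relative to row control; 100% = QL9-loaded vesicles with DMSO vehicle in the same plate row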). The following applies: 2C mouse CD8+ T cells, at 7 µM, stronger effect = lower value; double positive events: measured here: CD8+/vesicle+ event percentage.
Test [13] deals with Integrin beta-1 (Homo sapiens) + Integrin alpha-4 (Homo sapiens) (UniProt P13612+P05556). The experiment in a line: inhibition of HUTS-21 binding to VLA-4, pilot screen, VLA-4 allosteric modulator project, U937 cells, HUTS-21 mAb, flow cytometry, validation set (AID 2674;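 active means inhibition above 50%, about 3 SD of the validation set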;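 further: antibody binding induced by the VLA-4 ligand LDV present at three times its Kd; 0% = LDV ligand with antibody and no compound and 100% = antibody without LDV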). Particulars: HUTS-21 LIBS mAb binding, at 6.7 µM, stronger effect = higher value, binding induced by LDV ligand.
Integrin beta-1 (Homo sapiens) + Integrin alpha-4 (Homo sapiens), sequence (P05556 whole entry, looked up): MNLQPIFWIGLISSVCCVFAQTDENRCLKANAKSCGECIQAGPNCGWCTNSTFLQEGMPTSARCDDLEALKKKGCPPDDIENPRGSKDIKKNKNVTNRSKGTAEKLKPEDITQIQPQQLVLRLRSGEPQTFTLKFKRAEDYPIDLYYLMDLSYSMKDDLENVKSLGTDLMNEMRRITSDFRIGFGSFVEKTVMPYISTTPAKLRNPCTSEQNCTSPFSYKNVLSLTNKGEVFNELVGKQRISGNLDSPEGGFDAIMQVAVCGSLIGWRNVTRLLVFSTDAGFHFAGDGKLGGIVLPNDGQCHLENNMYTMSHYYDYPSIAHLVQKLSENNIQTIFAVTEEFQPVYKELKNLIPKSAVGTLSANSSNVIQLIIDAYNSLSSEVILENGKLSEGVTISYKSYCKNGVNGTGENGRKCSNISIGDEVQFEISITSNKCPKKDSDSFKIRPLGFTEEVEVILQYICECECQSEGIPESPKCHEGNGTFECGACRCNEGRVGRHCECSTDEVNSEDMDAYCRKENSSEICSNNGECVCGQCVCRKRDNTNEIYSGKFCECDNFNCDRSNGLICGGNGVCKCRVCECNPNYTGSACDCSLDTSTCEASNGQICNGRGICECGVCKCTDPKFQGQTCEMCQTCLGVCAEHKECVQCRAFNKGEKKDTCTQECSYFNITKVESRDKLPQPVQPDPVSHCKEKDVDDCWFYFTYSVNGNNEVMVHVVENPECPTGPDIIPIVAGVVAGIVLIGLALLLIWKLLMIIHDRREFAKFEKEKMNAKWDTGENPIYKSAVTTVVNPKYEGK
Integrin beta-1 (Homo sapiens) + Integrin alpha-4 (Homo sapiens), sequence (P13612 whole entry, looked up): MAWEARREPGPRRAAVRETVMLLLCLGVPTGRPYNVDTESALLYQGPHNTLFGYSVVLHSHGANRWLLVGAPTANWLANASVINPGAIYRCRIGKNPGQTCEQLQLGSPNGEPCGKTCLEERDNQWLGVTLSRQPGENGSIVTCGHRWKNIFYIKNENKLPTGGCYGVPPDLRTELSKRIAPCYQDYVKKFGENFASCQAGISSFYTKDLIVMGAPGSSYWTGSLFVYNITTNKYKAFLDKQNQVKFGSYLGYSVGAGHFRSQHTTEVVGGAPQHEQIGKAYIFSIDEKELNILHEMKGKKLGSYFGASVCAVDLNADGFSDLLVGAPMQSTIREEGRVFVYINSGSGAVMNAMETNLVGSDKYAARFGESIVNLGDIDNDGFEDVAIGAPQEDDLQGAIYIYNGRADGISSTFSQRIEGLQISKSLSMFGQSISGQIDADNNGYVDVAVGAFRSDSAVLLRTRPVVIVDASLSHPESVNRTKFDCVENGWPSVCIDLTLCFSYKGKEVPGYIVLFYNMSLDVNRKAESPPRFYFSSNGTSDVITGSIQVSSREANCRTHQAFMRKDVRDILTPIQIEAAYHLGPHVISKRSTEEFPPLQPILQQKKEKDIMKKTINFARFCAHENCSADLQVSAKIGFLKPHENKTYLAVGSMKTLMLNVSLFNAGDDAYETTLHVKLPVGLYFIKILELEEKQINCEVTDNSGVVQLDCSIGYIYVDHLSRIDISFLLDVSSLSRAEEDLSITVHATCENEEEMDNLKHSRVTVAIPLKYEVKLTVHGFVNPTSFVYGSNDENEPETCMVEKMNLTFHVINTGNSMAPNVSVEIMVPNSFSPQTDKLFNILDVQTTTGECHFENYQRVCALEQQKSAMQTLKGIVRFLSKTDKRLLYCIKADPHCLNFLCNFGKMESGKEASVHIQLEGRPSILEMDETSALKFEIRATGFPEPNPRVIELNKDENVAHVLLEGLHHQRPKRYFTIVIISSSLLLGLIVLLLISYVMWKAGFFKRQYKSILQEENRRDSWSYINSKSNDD
Test [14] can be described thus: superoxide lowering in aged yeast cells, pilot screen, validation compound set (AID 2706;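 active means superoxide response below 65% of plate, a cut near 3 SD across the whole screen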;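 further: yeast exposed to compound for one week at 30 degrees C before staining; 100% = mean of all compound wells on the same plate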). The following applies: S. cerevisiae aging, superoxide DHE fluorescence; at 10 µM; stronger effect = lower value.
Test [15] concerns the target Beta-adrenergic receptor kinase 1 (Homo sapiens) (UniProt P25098). The experiment in a line: GRK2 binders displacing RNA aptamer, biochemical, validation, human GRK2, bead flow cytometry (AID 488806;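 active means aptamer binding inhibition above 30%, about 3 SD of noise from non-fluorescent compounds; inactive means inhibition at or below 30%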). Particulars: bead-bound GRK2, FAM-aptamer displacement, at 10 µM, stronger effect = higher value.
In test [16] the target is Beta-2 adrenergic receptor (Homo sapiens) (UniProt P07550). The test is described as follows: beta2AR agonists driving receptor internalization, pilot screen, cell-based, FAP fluorogen, flow cytometry, validation set (AID 504459;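 active means percent response above 42, roughly 3 SD of non-fluorescent test compounds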;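 further: agonist-driven loss of surface beta2AR via internalization measured by FAP dye flow cytometry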). The following applies: Am2.2-beta2AR cells, FAP surface receptor flow cytometry; at 10 µM; stronger effect = higher value.
Beta-2 adrenergic receptor (Homo sapiens), sequence (P07550 whole entry, looked up): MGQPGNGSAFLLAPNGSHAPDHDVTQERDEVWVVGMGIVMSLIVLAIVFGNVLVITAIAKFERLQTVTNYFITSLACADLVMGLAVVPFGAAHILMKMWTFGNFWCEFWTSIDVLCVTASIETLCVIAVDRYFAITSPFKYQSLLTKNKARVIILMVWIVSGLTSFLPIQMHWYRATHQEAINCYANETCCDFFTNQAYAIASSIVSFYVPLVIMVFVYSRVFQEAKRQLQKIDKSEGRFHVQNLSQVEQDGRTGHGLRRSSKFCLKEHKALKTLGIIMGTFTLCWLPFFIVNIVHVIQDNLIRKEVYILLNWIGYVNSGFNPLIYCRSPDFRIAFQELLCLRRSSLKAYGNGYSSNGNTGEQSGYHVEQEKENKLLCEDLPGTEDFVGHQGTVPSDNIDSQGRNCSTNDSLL
In test [17] the target is AP-2 complex subunit beta (Homo sapiens) (UniProt P63010). The test is described as follows: inhibitors of arrestin peptide binding to AP2, pilot screen, biochemical, validation set, GST-AP2 beads, flow cytometry (AID 504541;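 active means inhibition above 54%, about 3 SD of non-fluorescent compounds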;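 further: AP2 carries R879A mutation and is captured from E. coli lysate; bead-bound FITC arrestin peptide fluorescence measuring arrestin peptide binding to AP2; 0% = DMSO wells and 100% = excess unlabeled arrestin peptide control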). Particulars: FITC arrestin peptide, at 10 µM, stronger effect = higher value, AP2 beta2 appendage fragment, R879A mutant.
AP-2 complex subunit beta (Homo sapiens), sequence (P63010 whole entry, looked up, the tested form may be a part, one chain of several): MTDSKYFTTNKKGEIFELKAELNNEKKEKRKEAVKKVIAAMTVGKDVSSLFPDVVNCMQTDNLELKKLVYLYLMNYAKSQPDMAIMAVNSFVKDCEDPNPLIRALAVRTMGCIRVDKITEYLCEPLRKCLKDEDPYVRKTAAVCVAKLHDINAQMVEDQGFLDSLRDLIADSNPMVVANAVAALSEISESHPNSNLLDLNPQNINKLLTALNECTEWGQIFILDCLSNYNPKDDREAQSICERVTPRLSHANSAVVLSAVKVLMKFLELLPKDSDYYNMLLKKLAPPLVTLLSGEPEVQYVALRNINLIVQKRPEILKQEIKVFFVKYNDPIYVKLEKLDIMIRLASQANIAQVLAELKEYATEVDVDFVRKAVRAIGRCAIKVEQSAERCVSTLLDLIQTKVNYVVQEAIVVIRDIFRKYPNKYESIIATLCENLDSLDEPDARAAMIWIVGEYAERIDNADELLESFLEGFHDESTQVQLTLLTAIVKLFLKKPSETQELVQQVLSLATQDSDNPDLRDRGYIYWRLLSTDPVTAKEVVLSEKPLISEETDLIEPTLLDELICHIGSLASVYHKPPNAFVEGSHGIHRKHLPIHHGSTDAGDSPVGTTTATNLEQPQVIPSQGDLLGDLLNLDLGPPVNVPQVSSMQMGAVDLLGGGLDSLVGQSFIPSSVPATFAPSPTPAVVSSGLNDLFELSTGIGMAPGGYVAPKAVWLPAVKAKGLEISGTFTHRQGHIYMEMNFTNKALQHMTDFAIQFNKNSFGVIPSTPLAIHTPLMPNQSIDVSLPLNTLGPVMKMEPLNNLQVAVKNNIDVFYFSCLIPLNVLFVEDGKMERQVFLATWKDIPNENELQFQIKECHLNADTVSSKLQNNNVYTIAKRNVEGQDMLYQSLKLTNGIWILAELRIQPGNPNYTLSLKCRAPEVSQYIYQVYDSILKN
Test [18] is described as follows: yeast V-ATPase proton transport modulators, S. cerevisiae, pHLuorin, HTS validation (AID 504600; in the data active means response above about 15%;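 further: plate controls were DMSO for no effect and reference compound for full effect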). Particulars: S. cerevisiae pHLuorin cytosolic pH, at 10 µM, stronger effect = higher value.
Test [19] has as its system anti-desmoglein-3 scFv antibody binding to human DSG3. The test is described as follows: inhibitors of anti-DSG3 scFv binding to DSG3, pilot screen, biochemical, validation compound set, bead-based, flow cytometry (AID 588368;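 active means binding below the plate cutoff, the plate median minus 3 SD, with a reading above zero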;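 further: signal is the median channel fluorescence of bead-bound GFP antibody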). The following applies: Protein G beads, DSG3-Fc, scFv-GFP binding, at 10 µM, stronger effect = lower value.
A short description of test [20]: inhibitors of fungal efflux pumps CDR1, CDR2, MDR1, pilot screen, validation compound set, multiplex, phenotypic (AID 588506;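 active means efflux inhibition above 0.42, the validation set average plus 4 SD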;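 further: Nile Red retained in cells so higher fluorescence means more efflux inhibition; 0 = negative control wells and 1 = enniatin B 25 µM full block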). Particulars: S. cerevisiae pump-expressing triplex, Nile Red efflux flow cytometry; at 10 µM; stronger effect = higher value; the pumps come from Candida albicans.
The target of test [21] is ATP-binding cassette sub-family B member 6 (Homo sapiens) (UniProt Q9NP58). The test is described as follows: ABCB6 transporter inhibitors, pilot screen, K562-ABCB6 cells, flow cytometry, validation set (AID 588550;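 active means inhibition above the screen-wide mean plus 3 SD, about 51%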;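 further: 0% = DMSO wells and 100% = benzethonium chloride 70 µM positive control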). Particulars: K562-ABCB6 porphyrin accumulation, 1 h, at 10 µM, stronger effect = higher value.
ATP-binding cassette sub-family B member 6 (Homo sapiens), sequence (Q9NP58 whole entry, looked up): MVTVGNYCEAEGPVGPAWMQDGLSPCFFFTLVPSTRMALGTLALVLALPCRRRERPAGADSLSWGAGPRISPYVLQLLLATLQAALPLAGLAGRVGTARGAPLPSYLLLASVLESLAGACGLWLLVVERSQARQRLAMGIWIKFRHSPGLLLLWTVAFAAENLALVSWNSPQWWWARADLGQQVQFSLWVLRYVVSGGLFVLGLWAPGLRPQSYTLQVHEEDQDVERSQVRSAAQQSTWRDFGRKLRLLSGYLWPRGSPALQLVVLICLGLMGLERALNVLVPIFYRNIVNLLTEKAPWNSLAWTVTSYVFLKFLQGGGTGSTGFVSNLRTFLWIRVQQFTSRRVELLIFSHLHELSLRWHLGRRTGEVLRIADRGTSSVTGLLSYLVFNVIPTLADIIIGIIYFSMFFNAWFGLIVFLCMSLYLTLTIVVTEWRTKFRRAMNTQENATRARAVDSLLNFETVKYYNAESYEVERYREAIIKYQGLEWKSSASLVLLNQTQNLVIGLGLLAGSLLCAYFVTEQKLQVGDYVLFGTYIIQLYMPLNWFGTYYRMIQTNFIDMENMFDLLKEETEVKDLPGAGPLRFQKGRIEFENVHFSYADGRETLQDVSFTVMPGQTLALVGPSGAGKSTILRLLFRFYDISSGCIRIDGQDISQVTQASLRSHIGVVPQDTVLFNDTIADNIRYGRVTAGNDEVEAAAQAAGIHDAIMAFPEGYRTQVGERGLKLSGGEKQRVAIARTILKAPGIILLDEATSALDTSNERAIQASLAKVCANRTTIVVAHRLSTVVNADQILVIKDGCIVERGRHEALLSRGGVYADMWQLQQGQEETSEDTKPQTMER
Test [22] is described as follows: promoters of myeloid differentiation in arrested cells, primary screen, cell-based, GFP/MAC1 double positive, flow cytometry, validation set (AID 588685;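 active means differentiation response of at least 50%, scaled between solvent and reference control, from cells with both markers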;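 further: compound exposure lasts four days before antibody staining and flow analysis; 0% = DMSO wells and 100% = 5 µM fulvestrant positive control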). Particulars: ER-HoxA9 marrow cells, stronger effect = higher value, normalized: vehicle 0, fulvestrant 100.
A short description of test [23]: RPL19A-GFP modulators, yeast TOR pathway, confirmation, cell-based, S. cerevisiae, flow cytometry, cherry picks, mother/daughter gates (AID 2270;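 active means GFP response below 50% of the DMSO control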). The following applies: S. cerevisiae RPL19A-GFP strain, 3 h, at 10 µM, stronger effect = lower value, 100 = same GFP as DMSO wells.
Test [24] in a line: LAP4-GFP expression modulators in yeast, confirmation, cell-based, cherry picks, flow cytometry, mother/daughter gates (AID 2271;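 active means GFP response above 150% of the DMSO control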;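 further: ratio of sample to DMSO plate mean so 100% equals DMSO level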). The following applies: S. cerevisiae LAP4-GFP strain, 3 h, at 10 µM, stronger effect = higher value, 100 means same as DMSO control.
Test [25] in a line: modulators of MEP2-GFP levels in yeast, confirmation, S. cerevisiae, flow cytometry GFP, cherry picks (AID 2272;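 active means GFP response above 150% of the DMSO control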;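 further: ratio of well signal to plate DMSO mean so 100% equals DMSO level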). The following applies: S. cerevisiae MEP2-GFP strain, 3 h, at 10 µM, stronger effect = higher value.
The nature of test [26]: AGP1-GFP expression modulators, hit retest, confirmation, cell-based, flow cytometry, S. cerevisiae, cherry picks (AID 2273;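 active means GFP response above 150% of the DMSO level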;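 further: median GFP channel fluorescence over the whole cell population gate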). The following applies: S. cerevisiae AGP1-GFP strain, 3 h, at 10 µM.
Test [27] is described as follows: modulators of CIT2-GFP expression in yeast, confirmation, S. cerevisiae, GFP fusion, cherry picks, mother/daughter gates (AID 2274;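 active means GFP response above 150% of the DMSO level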). The following applies: S. cerevisiae CIT2-GFP strain, flow cytometry, 3 h, at 10 µM, stronger effect = higher value.
The mark [28] stands for this setting: measured here: daughter cell gate.
Setting [29] is: measured here: mother cell gate.

SMILES strings stand for the structures. Results filed as inconclusive are left out. For some of these results: Entries with a potency or affinity are not part of this list. The source made the active and inactive calls.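 How the source made its calls, unless noted: active means dose curve with midpoint inside tested range, moderate steepness, plateau gap beyond fit error, low compound glow and bead-link interference; inactive means the rest.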

Cell division control protein 42 homolog (Homo sapiens), sequence (P60953 whole entry, looked up): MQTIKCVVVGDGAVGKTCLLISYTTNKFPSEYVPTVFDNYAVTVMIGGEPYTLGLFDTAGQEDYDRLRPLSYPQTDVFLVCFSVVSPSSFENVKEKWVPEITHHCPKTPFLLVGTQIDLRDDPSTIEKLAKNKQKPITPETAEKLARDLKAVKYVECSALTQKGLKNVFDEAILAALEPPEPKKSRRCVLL

For orientation: inhibition means the change of the read-out against control, counted positive when it falls. Take `O=C(O)c1ccccc1OCCOc1ccccc1`: the call in test [1], in [4] and in test [6] was inactive. Moreover, the fluorescence, percent of control (lower = inhibition) in test [2] amounted to 82.8%. The GTP binding, percent of control in [3] came to 81.1%. The compound further gave a GTP binding signal, raw median fluorescence (lower = inhibition) (MCF (arbitrary fluorescence units)) in test [5] of 297. For the same compound, the percent of DMSO control GFP in test [7] was 93.4% (inactive). Moreover, the figures for the GFP response vs DMSO in [8] and in test [10] were 98.8% (inactive) and 129% (inactive), respectively. In test [9], the percent response of DMSO control was 83.1% (inactive). Moreover, the GFP response, % of DMSO in test [11] is 77.1% (inactive). Moreover, the double positive events in [12] worked out at 66%. Moreover, in test [12], the vesicle binding response was 133% (inactive). For the same compound, the inhibition in [13] was 2.55% (inactive); in test [17] it was 52.1% (inactive); in [21], 8% (inactive). The superoxide response (% of plate) in test [14] was 43.5% (active). For the same compound, the aptamer binding inhibition in [15] was 2% (inactive). For the same compound, the results for the response in test [16] and in [18] were 32.2% (inactive) and -1.15% (inactive), respectively. In test [19], the binding (% of control) is 96% (inactive). Further, the efflux inhibition (fraction of control) in test [20] is 0.74 (active). Further, the differentiation response in test [22] is 34.6% (inactive).

For `O=C(C#Cc1cccc([N+](=O)[O-])c1)c1ccccc1`, the call in [1], in [4] and in [6] was inactive. For the same compound, the fluorescence, percent of control (lower = inhibition) in test [2] turned out to be 31.6%. In addition, the GTP binding, percent of control in test [3] came to 81%. The same compound showed a GTP binding signal, raw median fluorescence (lower = inhibition) (MCF (arbitrary fluorescence units)) in [5] of 245. In addition, the GFP response vs DMSO in test [23] is 94.1% (inactive); in test [23] (setting [28]) it was 98%; in [23] (setting [29]), 88%; in test [25] it was 133% (inactive). For the same compound, the GFP response relative to DMSO was 190% (active) in [24], 167% in [24] (measured here: daughter cell gate response) and 178% in [24] (measured here: mother cell gate response). The GFP response, % of DMSO was 113% (inactive) in test [26], 101% (inactive) in test [27], 104% in test [27] (setting [28]) and 91% in [27] (setting [29]).

Turning to `Cc1no[n+]([O-])c1COc1cccc(/C=C2\N=C(c3ccccc3)OC2=O)c1`, the outcome in test [1], in test [4] and in test [6] was inactive. In [2], this compound had a fluorescence, percent of control (lower = inhibition) of 46.6%. In addition, in [3], the GTP binding, percent of control stood at 60.8%. The compound further gave a GTP binding signal, raw median fluorescence (lower = inhibition) (MCF (arbitrary fluorescence units)) in test [5] of 184.
